The supplement of paper PMC6555819

Test system: VDR:RXRa (NR concentration 270 nM, RXRa partner concentration 90 nM)
Experiment: PBM binding z-score (relative to random genomic background probes); higher = stronger binding; sequences stand for … in GC…GCGATTGACAGCGTAGAATGAAGG
Protocol: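 Protein-binding microarray (Agilent 4x180K custom design, double-stranded 60-nt probes: 5' GC cap, 34-nt variable region, 24-nt constant primer region; full probe sequence given). Purified or IVT nuclear receptor:RXRα heterodimers (3:1 NR:RXRα, mostly 270:90 nM) or homodimers were incubated for 1 h in PBS with 2% milk and no ligand, then detected with Alexa488 antibodies. Fluorescence from o1-orientation probes (~5 replicates averaged) was converted to z-scores against 500 random hg19 background probes. Variable regions are seed direct-repeat (DR0–DR5) sites, all their single-nucleotide variants and half-site ablations.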

Sequence | PBM binding z-score
TCGAGTTGGTTACGGGGGCATTCAGGGATGAAGA | 3.63
CCAAGTAGGTTACGAGGGGGCATTCAGTGCGAAT | 5.54
CAAACTAGGTCAAAGGACAGTGAAAGGCGACGTA | 1.53
TCGAGTAGGTTACGGGGGCAATCAGGGATGAAGA | 3.22
CGAACTAGGTCAGCAGGACAGTGAAGAGGTTGGA | 0.428
TTGAGTAGGTTACGGGGGCATTCAGGGATGAAGA | 4.34
ATCGAATGGTCGAGGTGAGTATAGAGAAAGGGAA | -0.226
ATATGTAGGTTAGTGTCATTCAGAAAGTAGGGAA | 1.04
CAAACTAGGTCACGAGGTCAAAGTCCGCTTCCCG | 6.42
TCGAGTAGGTTACGGGGGCACTCAGGGATGAAGA | 3.33
CTTACTGGGCCAAAGGTCATTGATTCCAATGCTC | 4.77
CGAACTAGGTCACGAGGACAGTGAAGAGGTTGGA | 2.75
ACTAGCAGGTCAAGGGTCACTCAAGATTAGTCCG | 5.4
CGAGCTAGGTCACCAGGACAGTGAAGAGGTTGGA | 1.63
TTACCAAGGTGAAAGGTCGTTGAAGCACGCCTTG | 3.42
CTTAGTTGGTCAAGGTCACACACGCTATAGGTAC | 4.52
CAAACTAGGTCACCGGAAGGTCAAAGTTCGCATG | 6.38
CTAACTAGGTCACCAGGACAGTGAAGAGGTTGGA | 2.06
ATATGTAGCTTAAGGGTCATTCAGGTTGGTTCGC | 5.26
CGAACTATGTCAAAGGACAGTGAAAGGCGACGTA | -0.0394

Sequence | PBM binding z-score
AGTCAAAGTTCACTAGGTTACGTAAGATTCAGCT | 4.71
ATCGAAAGGTCGACGAGTTGAGTATACACCGTTT | 6.08
CTATGTAGGTTAAGGGGGTCATTCACTTTGAAAG | 7.21
CCTAGCAGGCCAGGGTCACCCAAGCATTTCGCTT | 2.96
CGAACTAGGTCACCAGGACCGTGAAGAGGTTGGA | 2.4
CGAATTAGGTCAAAGGACAGTGAAAGGCGACGTA | 1.65
CCTACAGGGCCAAAGGTCATTGATTCCAATGCTC | 5.03
ACTCGGAGGACAAAGGTAAGAGCTACGCCAGTGA | -0.371
CCGACTAGGTTACGAGGGGGCATTCAGTGCGAAT | 4.96
TCGAGTAGGTTACGGGGGCATACAGGGATGAAGA | 3.54
TCTCGGAGGACACGAAAGGGCAGAGCTCGACATC | -0.0327
TAGCCTAGGTCATTCAGGCGCCAGTATAGAAAGC | 2.53
CGTCTAAGGTCAGCAGGTCAGTGAAAGCGACGTG | 4.3
TCGAGTAGGTTACGGGGGGATTCAGGGATGAAGA | 3.28
CCTTACGGGTCAAGGTTGTAGCACGGGTGGTACG | 3.02
CGAACTAGGTCAAAGGACAGTCAAAGGCGACGTA | 1.69
AGAATGAGGTTACACGTAGATCAGGGAAGAAAGT | 1.67
CGTACTAGGTCAAAGGACAGTGAAAGGCGACGTA | 1.33
TAGCCTAGGTCATTGGGCCAGTATAGTACGCATC | 2.11
ACTAATTGGTCAGCTGAGGTCACACACAATTCGG | 4.77
